Test results from the supplement of paper PMC4466140.

Columns and labels:
Assay in all cases: SPOT peptide array binding signal intensity (averaged, normalized) (arbitrary units (background-subtracted, floor 0; scale differs between SH3 domains)); higher = stronger binding of the SH3 domain to the peptide
AgAbp1 = target: AgAbp1
Summary of the method: (§1)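 Cellulose membranes carried synthetic 15-mer peptides with cysteines swapped for serines. These were incubated overnight at 4°C with 10 μg/ml of GST-fused SH3 domains from four yeast species in TBS-based blocking buffer. Binding signal, detected with anti-GST antibody and quantified in Genespotter, is the normalized, background-subtracted spot intensity averaged over replicates, in arbitrary units specific to each domain.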

AgBbc1 = target: AgBbc1
Summary of the method: as §1

AgBem1-D1 = target: AgBem1-D1
Summary of the method: as §1

AgBzz1-D1 = target: AgBzz1-D1
Summary of the method: as §1

AgBzz1-D2 = target: AgBzz1-D2
Summary of the method: as §1

AgCyk3 = target: AgCyk3
Summary of the method: as §1

AgFus1 = target: AgFus1
Summary of the method: as §1

AgHof1 = target: AgHof1
Summary of the method: as §1

AgHse1 = target: AgHse1
Summary of the method: as §1

AgLsb1 = target: AgLsb1
Summary of the method: as §1

AgLsb4 = target: AgLsb4
Summary of the method: as §1

AgMyo5 = target: AgMyo5
Summary of the method: as §1

AgNbp2 = target: AgNbp2
Summary of the method: as §1

AgRvs167 = target: AgRvs167
Summary of the method: as §1

AgSho1 = target: AgSho1
Summary of the method: as §1

AgSla1-D1-D2 = target: AgSla1-D1-D2
Summary of the method: as §1

AgSla1-D3 = target: AgSla1-D3
Summary of the method: as §1

CaAbp1-D1 = target: CaAbp1-D1
Summary of the method: as §1

CaAbp1-D2 = target: CaAbp1-D2
Summary of the method: as §1

CaBbc1 = target: CaBbc1
Summary of the method: as §1

CaBem1-D1 = target: CaBem1-D1
Summary of the method: as §1

CaBzz1-D1 = target: CaBzz1-D1
Summary of the method: as §1

CaBzz1-D2 = target: CaBzz1-D2
Summary of the method: as §1

CaCyk3 = target: CaCyk3
Summary of the method: as §1

CaFus1 = target: CaFus1
Summary of the method: as §1

CaHof1 = target: CaHof1
Summary of the method: as §1

CaHse1 = target: CaHse1
Summary of the method: as §1

CaLsb1 = target: CaLsb1
Summary of the method: as §1

CaLsb4 = target: CaLsb4
Summary of the method: as §1

CaMyo5 = target: CaMyo5
Summary of the method: as §1

CaNbp2 = target: CaNbp2
Summary of the method: as §1

CaRvs167 = target: CaRvs167
Summary of the method: as §1

CaRvs167-3 = target: CaRvs167-3
Summary of the method: as §1

CaSho1 = target: CaSho1
Summary of the method: as §1

CaSla1-D1-D2 = target: CaSla1-D1-D2
Summary of the method: as §1

CaSla1-D3 = target: CaSla1-D3
Summary of the method: as §1

ScAbp1 = target: ScAbp1
Summary of the method: as §1

What does the source list for PSTMDFPKLPSFQNS?
SPOT peptide array binding signal intensity (AgAbp1): 3; SPOT peptide array binding signal intensity (AgBbc1): 10.5; SPOT peptide array binding signal intensity (AgBem1-D1): 88.5; SPOT peptide array binding signal intensity (AgBzz1-D1): 13; SPOT peptide array binding signal intensity (AgBzz1-D2): ≤ 0; SPOT peptide array binding signal intensity (AgCyk3): ≤ 0; SPOT peptide array binding signal intensity (AgFus1): 347; SPOT peptide array binding signal intensity (AgHof1): 63.2; SPOT peptide array binding signal intensity (AgHse1): 198; SPOT peptide array binding signal intensity (AgLsb1): 0.5; SPOT peptide array binding signal intensity (AgLsb4): 6; SPOT peptide array binding signal intensity (AgMyo5): 13.5; SPOT peptide array binding signal intensity (AgNbp2): 179; SPOT peptide array binding signal intensity (AgRvs167): 3.5; SPOT peptide array binding signal intensity (AgSho1): 376; SPOT peptide array binding signal intensity (AgSla1-D1-D2): ≤ 0; SPOT peptide array binding signal intensity (AgSla1-D3): 0.5; SPOT peptide array binding signal intensity (CaAbp1-D1): 0.5; SPOT peptide array binding signal intensity (CaAbp1-D2): 43.5; SPOT peptide array binding signal intensity (CaBbc1): 34.5; SPOT peptide array binding signal intensity (CaBem1-D1): 54; SPOT peptide array binding signal intensity (CaBzz1-D1): 85; SPOT peptide array binding signal intensity (CaBzz1-D2): 57.5; SPOT peptide array binding signal intensity (CaCyk3): 8; SPOT peptide array binding signal intensity (CaFus1): 1020; SPOT peptide array binding signal intensity (CaHof1): 1; SPOT peptide array binding signal intensity (CaHse1): 156; SPOT peptide array binding signal intensity (CaLsb1): 0.5; SPOT peptide array binding signal intensity (CaLsb4): 390; SPOT peptide array binding signal intensity (CaMyo5): 95.5; SPOT peptide array binding signal intensity (CaNbp2): 340; SPOT peptide array binding signal intensity (CaRvs167): 33.3; SPOT peptide array binding signal intensity (CaRvs167-3): 6.5; SPOT peptide array binding signal intensity (CaSho1): 1290; SPOT peptide array binding signal intensity (CaSla1-D1-D2): 136; SPOT peptide array binding signal intensity (CaSla1-D3): 157; SPOT peptide array binding signal intensity (ScAbp1): 3
